In PubChem BioAssay one finds inhibition data, which are given here for 23 molecules.

SMILES strings stand for the structures. Activity calls are given as the source filed them. No rule for the calls is given here.

The target in this test is Pantothenate synthetase (Mycobacterium tuberculosis (strain ATCC 25618 / H37Rv)) (UniProt P9WIL5). In words: Recombinant Mtb pantothenate synthetase (PanC) inhibitors, coupled enzyme, confirmatory (AID 375).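 Also: 0% = full reaction with vehicle and 100% = no enzyme background.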 To be noted: coupled enzyme assay; at 10 µM, stronger effect = higher value.
Sequence of Pantothenate synthetase (Mycobacterium tuberculosis (strain ATCC 25618 / H37Rv)) (P9WIL5 whole entry, looked up): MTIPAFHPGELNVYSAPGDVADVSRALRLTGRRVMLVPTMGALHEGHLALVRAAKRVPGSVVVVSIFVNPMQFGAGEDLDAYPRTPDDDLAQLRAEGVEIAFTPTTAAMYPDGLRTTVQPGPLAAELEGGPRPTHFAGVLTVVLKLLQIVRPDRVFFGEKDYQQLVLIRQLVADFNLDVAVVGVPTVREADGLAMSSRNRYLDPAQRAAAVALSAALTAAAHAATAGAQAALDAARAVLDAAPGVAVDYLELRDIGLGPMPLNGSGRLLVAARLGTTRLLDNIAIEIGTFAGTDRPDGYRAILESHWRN
Take `CCCn1cc(C(CC(=O)O)C(=O)O)c2ccccc21` (stereo not drawn): the inhibition – broadly, the change of the read-out against control, counted positive when it falls – was 8% (inactive). Next, `O=C(CSc1ncnc2nc[nH]c12)c1ccc(Cl)cc1`: 1% (inactive); `O=C(C1CCCCC1)N1CCC(c2nc3c(nnn3Cc3c(F)cccc3Cl)c(=O)[nH]2)CC1`: 0% (inactive). The result for `CCCCOCCCNC(=O)COc1ccccc1` reads 1% (inactive); that for `CCCNC(=O)c1ccccc1NC(=O)CN(c1ccccc1OCC)S(C)(=O)=O`, 0% (inactive). In the case of `COC(=O)c1nn(-c2ccc(-c3ccccc3)cc2)cc1O`, the inhibition is 0% (inactive). Next, `Nc1nc(C(=O)N2CCOCC2)nn1S(=O)(=O)c1ccc(Cl)cc1`: 0% (inactive); `CC(=O)Nc1ccccc1-c1nc2ccc(C(=O)N3CCN(c4ccccc4)CC3)cc2[nH]c1=O`: 7% (inactive). Take `Cc1cc(=O)oc2ccc(OCC(=O)N3CCC(C)CC3)cc12`: the inhibition was 0% (inactive). With `COc1cccc(C(=O)Nc2ccc(C)cc2)c1`, the inhibition is 1% (inactive). Next, `CS(=O)(=O)N1CCc2cc(C(=O)N3CCCCC3)ccc21`: 2% (inactive); `CC(Cc1ccc(O)c(O)c1)C(C)Cc1ccc(O)c(O)c1` (stereo not drawn): 0% (inactive). Next, `Cc1nc(NC(=O)c2ccccc2)sc1-c1csc(NCc2ccco2)n1`: 0% (inactive). On to `C=Cn1c(N2CCOCC2)nc2c1c(=O)[nH]c(=O)n2C`, for which the inhibition was 16% (inactive). Next, `Cc1cc(NC(=O)COC(=O)C2COc3ccccc3O2)no1` (stereo not drawn): 4% (inactive). With `CCc1cc2c(NCCC(=O)O)nc(C)nc2s1`, the inhibition is 1% (inactive). In the case of `CN1CCN(CC(=O)N2c3ccccc3C(C)(c3ccccc3)CC2(C)C)CC1` (stereo not drawn), the inhibition is 0% (inactive).

As for `Cc1nc(NCc2ccc3c(c2)OCO3)c2oc3ccccc3c2n1`, the inhibition is 1% (inactive).

On to `O=C(Nc1cnn(Cc2ccc(F)cc2)c1)c1cnccn1`, for which the inhibition was 2% (inactive). For `CCOc1cccc(/C(O)=C2/C(=O)C(=O)N(CCN3CCOCC3)C2c2cccnc2)c1` (stereo not drawn), the inhibition is 0% (inactive). For `O=C(O)C1CCCN(S(=O)(=O)c2ccc(Cl)s2)C1` (stereo not drawn), the inhibition was 2% (inactive).

Regarding `Cc1csc(NC(=O)CCS(=O)(=O)c2ccc(Br)cc2)n1`, the inhibition is 2% (inactive).

For `Cc1ccc(N2CCN(CCc3nc4cc(NS(C)(=O)=O)ccc4n3C)CC2)cc1`, the inhibition was 0% (inactive).
